Source: PubChem BioAssay (NCI)
The panel holds about 79,000 compounds, 15% with a hit somewhere; the sample as a whole holds those more often. A number with no mark means an inactive call. Active and inactive are the calls of the source. Cut-off read from the data, not from the text of the source: active = growth inhibition above about 70%; inactive = the rest.

How the values were obtained:
[1] = NCI Yeast Anticancer Drug Screen. Data for the rad50 strain (AID 155);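 note: 0% = growth of vehicle-only cultures of the same strain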; conditions: S. cerevisiae rad50 strain growth inhibition, active compounds read high
In short: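 Growth of the mutant yeast was measured after compound exposure and referenced to vehicle-treated cultures.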

[2] = NCI Yeast Anticancer Drug Screen. Data for the mec2-1 strain (AID 157); conditions: S. cerevisiae mec2-1 strain, active compounds read high
In short: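 mec2-1 yeast strain, carrying an alteration in DNA damage repair or cell cycle control, was exposed to compounds; growth inhibition was measured relative to vehicle-treated controls.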

[3] = NCI Yeast Anticancer Drug Screen. Data for the sgs1 mgt1 strain (AID 161);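 note: 0% = growth of cultures given vehicle only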; conditions: S. cerevisiae sgs1 mgt1 strain, active compounds read high
In short: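 Percent growth inhibition was derived by comparing compound-exposed mutant yeast with vehicle-exposed cultures. The strain carries alterations in DNA damage repair.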

[4] = NCI Yeast Anticancer Drug Screen. Data for the cln2 rad14 strain (AID 165);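 note: 0% = growth equal to vehicle treated cultures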; conditions: S. cerevisiae cln2 rad14 strain, active compounds read high
In short: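 Yeast carrying cln2 and rad14 alterations (cell cycle control and DNA damage repair) were exposed to compounds. Growth inhibition was measured against vehicle-treated controls.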

[5] = NCI Yeast Anticancer Drug Screen. Data for the bub3 strain (AID 167); conditions: S. cerevisiae bub3 mutant strain, active compounds read high
In short: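 Whole-cell yeast assay. The mutant strain was incubated with compounds, and growth inhibition was determined by comparison with vehicle-treated cells.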

[6] = NCI Yeast Anticancer Drug Screen. Data for the mlh1 rad18 strain (AID 175); conditions: S. cerevisiae mlh1 rad18 strain growth inhibition, active compounds read high
In short: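 Growth inhibition of the yeast strain was measured after compound exposure and expressed relative to vehicle-treated controls. The strain carries defined defects in DNA damage repair.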

[7] = at 5.0 µM (retest, dose inferred, filed as 0.5)
[8] = at 50.0 µM (retest, dose inferred, filed as 5.0)

| Structure (SMILES) | growth inhibition [1, 7] | growth inhibition [1, 8] | growth inhibition ([1]; at 50.0 µM) | growth inhibition [2, 7] | growth inhibition [2, 8] | growth inhibition ([2]; at 50.0 µM) | growth inhibition [3, 7] | growth inhibition [3, 8] | growth inhibition ([3]; at 50.0 µM) | growth inhibition [4, 7] | growth inhibition [4, 8] | growth inhibition ([4]; at 50.0 µM) | growth inhibition [5, 7] | growth inhibition [5, 8] | growth inhibition ([5]; at 50.0 µM) | growth inhibition [6, 7] | growth inhibition [6, 8] | growth inhibition ([6]; at 50.0 µM) |
| --- | --- | --- | --- | --- | --- | --- | --- | --- | --- | --- | --- | --- | --- | --- | --- | --- | --- | --- |
| O=C1CCCC/C1=C/c1ccc(Cl)cc1 | -151% | 35% | 87.3% (active) | -49% | -13% | 81.2% (active) | -64% | 35% | 82% (active) | -57% | -37% | 33% | -64% | 27% | 73.7% (active) | -229% | 36% | 90.8% (active) |
| CC(C)(C)OC(=O)Nc1cccc(Cl)c1 | 11% | 71% (active) | 73.2% (active) | -4% | 12% | 14.8% | -1% | 7% | 55.7% | -2% | -20% | 2.9% | 46% | -2% | 10.2% | 4% | 33% | 80.5% (active) |
| OC(C/C(CNNc1ccccc1)=N/Nc1ccccc1)(C(F)(F)F)C(F)(F)F | 6% | -9% | 71.2% (active) | -2% | 76% (active) | 83.8% (active) | -6% | 5% | 69.2% | 2% | 75% (active) | 55.4% | -1% | 59% | 74.6% (active) | 14% | 78% (active) | 89% (active) |
| O=C1/C(=C/c2ccc3c(c2)OCO3)Sc2scc(-c3ccc(O)c(O)c3)[n+]21 | 25% | 98% (active) | 83.8% (active) | 33% | 99% (active) | 88.3% (active) | 67% | 98% (active) | 91% (active) | 26% | 98% (active) | 89.4% (active) | 97% (active) | 98% (active) | 88.5% (active) | 27% | 99% (active) | 90.8% (active) |
| O=NNc1ccc2cc3ccc(NN=O)cc3nc2c1 | 16% | 25% | 43.2% | 6% | 26% | -11.1% | 7% | 24% | 52.5% | 11% | 24% | 27.7% | 9% | 14% | 34.6% | 15% | 31% | 52.7% |
| Cc1ccc(C(=O)OCCN2CCN(c3ccccc3)CC2)c([N+](=O)[O-])c1OCc1ccccc1 | 30% | 66% | 87% (active) | 36% | 43% | 63.9% | 25% | 82% (active) | 89.3% (active) | 24% | 64% | 74% (active) | 28% | 70% (active) | 72.7% (active) | 19% | 78% (active) | 90.6% (active) |
| CC(=O)Nc1cc(Cl)c2c(c1)C(=O)c1ccccc1-2 | 64% | 82% (active) | 91.8% (active) | 34% | 61% | 14.6% | 43% | 77% (active) | 35.6% | 24% | 35% | -23.4% | 14% | 38% | 19.1% | 41% | 79% (active) | 33% |
| Cc1cc2ccccc2c[n+]1Cc1ccc2ccccc2n1 | -6% | -1% | 53.6% | 9% | 45% | 29.4% | -13% | 12% | 65.4% | -8% | -24% | 21.6% | -5% | 23% | 49.3% | 1% | 41% | 69.3% |
| CC1=C/C(=C\c2ccc([N+](=O)[O-])o2)C(=O)O1 | 95% (active) | 99% (active) | 99.3% (active) | 86% (active) | 99% (active) | 99.5% (active) | 93% (active) | 52% | 99.2% (active) | 97% (active) | 99% (active) | 99.3% (active) | 49% | 99% (active) | 98.8% (active) | 97% (active) | 99% (active) | 99.2% (active) |
| Clc1cccc(C2SCc3nc4ccccc4n32)c1Cl (stereo not given) | -2% | 97% (active) | 98.6% (active) | -3% | 98% (active) | 98.4% (active) | 2% | 98% (active) | 97.5% (active) | -17% | 97% (active) | 97.4% (active) | 1% | 98% (active) | 98.5% (active) | -4% | 98% (active) | 97.1% (active) |
| COc1cc(C)cc(C(=O)OCc2ccccc2)c1C1=C(Cl)C(=O)C(Cl)=CC1=O | 16% | 16% | 85.5% (active) | 12% | 12% | 83.9% (active) | 5% | 5% | 87.5% (active) | 10% | 10% | 82% (active) | -16% | -16% | 80.5% (active) | 4% | 4% | 74.5% (active) |
| CCCCc1[nH]ccc2c(C)c3nc4ccccc4c3cc12 | 6% | 93% (active) | 96.8% (active) | -8% | 96% (active) | 91.2% (active) | -14% | 96% (active) | 97.5% (active) | 2% | 95% (active) | 92.1% (active) | 0% | 94% (active) | 88.7% (active) | 21% | 95% (active) | 98.4% (active) |
| COc1ccc2c(c1)CC/C(=C\c1ccc(OCCN(C)C)cc1)C2=O | 12% | 19% | 40.2% | 2% | 15% | 48.8% | 8% | 33% | 44.8% | 8% | -3% | 15.4% | 12% | 25% | 20.4% | 6% | 28% | 57% |
| COc1ccccc1NC(=O)CSC(N)=O | 5% | 24% | 71% (active) | 4% | 42% | 61.8% | 3% | 24% | 92.5% (active) | 5% | 7% | 58% | 4% | 66% | 88.2% (active) | 2% | 21% | 74% (active) |
| CN(C)C(=S)/N=c1\ss/c(=N\S(=O)(=O)c2ccccc2)n1-c1ccccc1 | 0% | 0% | 37.6% | -5% | -13% | 51.9% | -2% | 26% | 64.9% | -10% | -21% | 9.6% | -52% | -2% | 29.1% | -1% | 15% | 59.7% |
| CCCCCCCCCCCC(=O)OCC1OC(OC)C(NC(=O)N(CCCl)N=O)C(O)C1O (stereo not given) | 39% | 39% | 79.9% (active) | 20% | 20% | 67.5% | 21% | 21% | 90.5% (active) | 17% | 17% | 30.5% | 13% | 13% | 77.4% (active) | 14% | 14% | 76% (active) |
| CCN(CC)CCOc1c(I)cc(I)cc1I | 2% | 98% (active) | 84.3% (active) | 0% | 98% (active) | 82.4% (active) | 12% | 99% (active) | 96.5% (active) | 7% | 98% (active) | 98.2% (active) | 6% | 98% (active) | 84.8% (active) | 1% | 99% (active) | 99.2% (active) |
| CC1(c2ccccc2)OC(=O)C=CC1=O (stereo not given) | 15% | 99% (active) | 99.4% (active) | 28% | 98% (active) | 99.7% (active) | 21% | 97% (active) | 99.5% (active) | 8% | 100% (active) | 99% (active) | 32% | 100% (active) | 99.5% (active) | 27% | 99% (active) | 99.5% (active) |
| CC(C)=NNc1ncnc2nc[nH]c12 | 11% | 3% | 12.5% | -1% | -11% | 19.1% | -4% | -13% | -28.8% | 4% | -3% | 25.6% | 5% | 2% | 6.9% | -14% | 3% | -7.5% |
| COc1cccc2c1[n+]([O-])c1cccc(O)c1[n+]2[O-] | 98% (active) | 99% (active) | 91.4% (active) | 99% (active) | 100% (active) | 90.4% (active) | 100% (active) | 100% (active) | 87.5% (active) | 93% (active) | 99% (active) | 88.4% (active) | 99% (active) | 100% (active) | 84.2% (active) | 97% (active) | 99% (active) | 91.7% (active) |
